Data reported in the supplement of paper PMC10981050.
“And” between values parts separate entries of the source, which are not always exact repeats. Equal values may be shown once. Where a name gives a salt, the structure may show the parent alone.

Columns and labels:
Assay in all cases: cell viability relative to vehicle control; higher = less cytotoxic
Details in all cases: 10 µM
K562 = system: K562
Method in brief: (§1)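 Mutant clones made by CRISPR editing and their isogenic wild-type counterparts, from four leukaemia lines, were exposed to a single 10 µM dose of each library compound for 48 h. The supernatant was then removed and CellTiter-Glo luminescence was read. Viability was reported as percent of the on-plate vehicle control.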

MARIMO = system: MARIMO
Method in brief: as §1

MOLM14 = system: MOLM14
Method in brief: as §1

OCI-AML2 = system: OCI-AML2
Method in brief: as §1

| SMILES | cell viability (K562; SRSF2 genotype: SRSF2 P95H/wt) | cell viability (K562; SRSF2 genotype: SRSF2 wt/wt) [%] | cell viability (MARIMO; SRSF2 genotype: SRSF2 P95H/wt) [%] | cell viability (MARIMO; SRSF2 genotype: SRSF2 wt/wt) [%] | cell viability (MOLM14; SRSF2 genotype: SRSF2 P95H/wt) [%] | cell viability (MOLM14; SRSF2 genotype: SRSF2 wt/wt) [%] | cell viability (OCI-AML2; SRSF2 genotype: P95H/wt) [%] | cell viability (OCI-AML2; SRSF2 genotype: wt/wt) [%] |
| --- | --- | --- | --- | --- | --- | --- | --- | --- |
| O=C(C=Cc1cccnc1)c1ccncc1 | 81.1% and 89% | 77.7 | 64.4 | 62.8 | 19.3 | 18.4 | 16.8 | 28.9 |
| CC(=O)N1c2ccc(-c3ccc(C(=O)O)cc3)cc2[C@H](Nc2ccc(Cl)cc2)C[C@@H]1C | 59.6% and 63.6% | 74.7 | 23.6 | 28.7 | 16.3 | 14.4 | 7.87 | 17.8 |
| C=C(C)[C@@H]1CC[C@]2(C(=O)O)CC[C@]3(C)[C@H](CC[C@@H]4[C@@]5(C)CCC(=O)C(C)(C)[C@@H]5CC[C@]43C)[C@@H]12 [Betulonic acid] | 45.2% and 68% | 61.4 | 34.2 | 20.9 | 43.6 | 32.2 | 29.6 | 17.1 |
| O=CC[C@@H](O)[C@H](O)[C@H](O)CO [2-Deoxy-D-glucose] | 104% and 94.5% | 99.2 | 101 | 107 | 102 | 101 | 91.3 | 108 |
| Cc1cc(F)c(C(=O)Nc2cccc(-c3nncn3C(C)C)n2)cc1-n1cnc(C2CC2)c1 [Selonsertib (GS-4997)] | 78.6% and 86.2% | 82 | 57.1 | 72.1 | 63.5 | 68.5 | 49.5 | 62 |
| Nc1cc(C(Cl)=C(Cl)Cl)c(S(N)(=O)=O)cc1S(N)(=O)=O [Clorsulon] | 92.3% and 94.2% | 99.7 | 103 | 107 | 104 | 99.8 | 99.9 | 112 |
| CCOC(=O)C1=C[C@@H](OC(CC)CC)[C@H](NC(C)=O)[C@@H](N)C1 [Oseltamivir Phosphate] | 103% and 105% | 104 | 102 | 106 | 110 | 109 | 110 | 104 |
| CNC[C@H](O)c1ccc(O)c(O)c1 [Epinephrine bitartrate (Adrenalinium)] | 97.4% and 94.9% | 94 | 102 | 108 | 84.5 | 97.6 | 102 | 112 |
| Cn1c(=O)c(Oc2ccc(F)cc2F)cc2cnc(NC(CCO)CCO)nc21 | 91.7% and 92.6% | 90.4 | 98.9 | 97.2 | 92.2 | 99.8 | 96.2 | 92.2 |
| O=C(O)[C@@]1(CCCCCCOc2ccc(Cl)cc2)CO1 [Etomoxir (Na salt)] | 113% and 110% | 115 | 104 | 110 | 106 | 108 | 107 | 96.8 |
| C=C1C[C@@]23CC[C@H]4[C@@](C)(CCC[C@@]4(C)C(=O)O)[C@@H]2CC[C@@H]1C3 [Kaurenoic acid] | 105% and 103% | 107 | 105 | 101 | 112 | 103 | 104 | 106 |
| COc1ccc(CCC(=O)N(c2nccc3ccccc23)[C@@H]2CCCNC2)cc1 | 91.8% and 90.5% | 85.2 | 79 | 93.4 | 80.5 | 85.3 | 91 | 91.2 |
| C=C1CCC[C@]2(C)C[C@]3(O)OC(=O)C(C)=C3C[C@@H]12 [Atractylenolide III] | 105% and 101% | 99.3 | 101 | 102 | 102 | 99 | 94.9 | 106 |
| CSc1cccc(Nc2ncc3cc(-c4c(Cl)cccc4Cl)c(=O)n(C)c3n2)c1 | 6.76% and 14.3% | 9.82 | 34.3 | 65.4 | 26.6 | 31.6 | 12.8 | 20.9 |
| C[C@H](CCC(=O)O)[C@H]1CC[C@H]2[C@@H]3CC[C@@H]4C[C@H](O)CC[C@]4(C)[C@H]3CC[C@]12C [Lithocholic acid] | 102% and 101% | 101 | 106 | 113 | 98.9 | 104 | 107 | 112 |
| COc1ccc(C[C@H](N)C(=O)N[C@H]2[C@@H](O)[C@H](n3cnc4c(N(C)C)ncnc43)O[C@@H]2CO)cc1 [Puromycin 2HCl] | 1.95% and 1.45% | 1.55 | 1.69 | 0.77 | 0.25 | 0.31 | 0.26 | 0.49 |
| CC(C)=CCC[C@](C)(O)[C@H]1CC[C@]2(C)[C@@H]1[C@H](O)C[C@@H]1[C@@]3(C)CC[C@H](O[C@@H]4O[C@H](CO)[C@@H](O)[C@H](O)[C@H]4O[C@@H]4O[C@H](CO)[C@@H](O)[C@H](O)[C@H]4O)C(C)(C)[C@@H]3CC[C@]12C [20S-Ginsenoside Rg3] | 107% and 97.7% | 101 | 108 | 108 | 101 | 102 | 105 | 104 |
| N#C/C(=C1/SC[C@@H](c2ccc(Cl)cc2Cl)S1)n1ccnc1 [Luliconazole] | 85.6% and 83.3% | 82.6 | 78.9 | 100 | 88.7 | 89.5 | 62.5 | 83.5 |
| CCCCCCCCCC=O [Decyl aldehyde] | 98.7% and 94.8% | 106 | 99.1 | 101 | 102 | 105 | 100 | 111 |
| CCN(c1cc(-c2ccc(CN3CCOCC3)cc2)cc(C(=O)NCc2c(C)cc(C)[nH]c2=O)c1C)C1CCOCC1 [Tazemetostat (EPZ-6438)] | 92.9% and 95% | 94.2 | 93.3 | 102 | 89.5 | 93.3 | 105 | 99.6 |
| C[n+]1c2n(c(=O)c3ccccc31)CCc1c-2[nH]c2ccccc12 [Dehydroevodiamine] | 93.1% and 93.3% | 91.5 | 88.7 | 88.2 | 94.8 | 98.2 | 97.2 | 87.5 |

| SMILES | cell viability (K562; SRSF2 genotype: SRSF2 P95H/wt) | cell viability (K562; SRSF2 genotype: SRSF2 wt/wt) [%] | cell viability (MARIMO; SRSF2 genotype: SRSF2 P95H/wt) [%] | cell viability (MARIMO; SRSF2 genotype: SRSF2 wt/wt) [%] | cell viability (MOLM14; SRSF2 genotype: SRSF2 P95H/wt) [%] | cell viability (MOLM14; SRSF2 genotype: SRSF2 wt/wt) [%] | cell viability (OCI-AML2; SRSF2 genotype: P95H/wt) [%] | cell viability (OCI-AML2; SRSF2 genotype: wt/wt) [%] |
| --- | --- | --- | --- | --- | --- | --- | --- | --- |
| C=CC(=O)N1C[C@H](Nc2ncnc3[nH]ccc23)CC[C@@H]1C | 96.3% and 105% | 102 | 94.5 | 97.7 | 81.1 | 93.8 | 86.8 | 91.6 |
| C=C(C)C1CCC2(C)CCC(=O)C(C)=C2C1 (stereo not drawn) | 111% and 105% | 112 | 106 | 100 | 112 | 110 | 102 | 101 |
| CCN(CC)CC(=O)Nc1c(C)cccc1C [Lidocaine (Alphacaine)] | 113% and 102% | 111 | 106 | 108 | 103 | 105 | 101 | 106 |
| CCN(CC)CCOC(=O)C(c1ccccc1)c1ccccc1 [Adiphenine HCl] | 97.9% and 89.7% | 85.9 | 85.1 | 96.3 | 89 | 94.3 | 92.4 | 81.1 |
| Cc1cnc(Nc2ccc(F)cc2Cl)nc1-c1c[nH]c(C(=O)NC(CO)c2cccc(Cl)c2)c1 (stereo not drawn) | 60.8% and 83.2% | 72.9 | 44.9 | 46 | 58.5 | 48.1 | 47.4 | 47.7 |
| CCc1ccc(CCOc2ccc(CC3SC(=O)NC3=O)cc2)nc1 (stereo not drawn) [Pioglitazone (Actos)] | 98.5% and 116% | 109 | 104 | 103 | 102 | 108 | 111 | 103 |
| COc1ccnc2[nH]cc(C(=O)C(=O)N3CCN(C(=O)c4ccccc4)C[C@H]3C)c12 | 93.7% and 90.7% | 84.5 | 90 | 99.2 | 95.6 | 90.3 | 82.2 | 86.4 |
| CN(C)CC(=O)Nc1ccc2[nH]c(=O)c3ccccc3c2c1 | 97.7% and 93.8% | 94.9 | 100 | 94.6 | 89.1 | 96 | 91.6 | 98.4 |
| O=C1NS(=O)(=O)c2ccccc21 [Saccharin] | 99% and 89.3% | 93.9 | 90.5 | 101 | 97.9 | 96.6 | 89.5 | 103 |
| CC(C)(CCCCCC(O)CCCCCC(C)(C)C(=O)O)C(=O)O | 103% and 96.8% | 102 | 106 | 106 | 104 | 104 | 97.5 | 108 |
| CCOC(=O)[C@H](CCc1ccccc1)N[C@@H](C)C(=O)N1C(=O)N(C)C[C@H]1C(=O)O [Imidapril HCl] | 93.9% and 85.6% | 90.9 | 84.9 | 94.4 | 95.1 | 95.2 | 108 | 87.7 |
| O=C1N=C(N2CCOCC2)CN1c1ccc(Cl)cc1 | 107% and 99% | 94.4 | 99.3 | 111 | 94.8 | 104 | 95.4 | 86.8 |
| O=C(Nc1cccc(C2=NCCN2)c1)Nc1cccc(C2=NCCN2)c1 [Imidocarb dipropionate] | 98.4% and 92.2% | 95.3 | 91.5 | 103 | 80.2 | 87.7 | 88.6 | 89.4 |
| COc1cc(C=O)ccc1OC(C)=O [Acetylvanillin] | 99.2% and 99.9% | 99.7 | 104 | 103 | 104 | 101 | 98.4 | 104 |
| C[C@@H]1O[C@@H](OC[C@H]2O[C@@H](Oc3cc(O)c4c(c3)O[C@H](c3ccc(O)cc3)CC4=O)[C@H](O)[C@@H](O)[C@@H]2O)[C@H](O)[C@H](O)[C@H]1O [Narirutin] | 96.8% and 92.1% | 92.3 | 98.2 | 97.5 | 98.9 | 96.8 | 101 | 99.4 |
| O=C(Nc1cc(C(F)(F)F)cc(C(F)(F)F)c1)c1cc(Cl)ccc1O | 5.29% and 8.22% | 5.97 | 19 | 18.3 | 10.3 | 8.64 | 2.4 | 8.72 |
| COc1c(C)c(C(=O)c2ccc(N)c(C(=O)O)c2)n2ccccc12 | 106% and 97.6% | 101 | 102 | 110 | 105 | 108 | 97.6 | 106 |
| O=C(Nc1ccccc1Br)N[C@@H]1CCN(c2ccc(C(F)(F)F)cn2)C1 | 88.5% and 90.8% | 91.5 | 89.3 | 101 | 98.5 | 99.3 | 78.4 | 89.7 |
| O=C(Oc1cc(S(=O)(=O)c2ccccc2)ccc1[N+](=O)[O-])c1ccc(Cl)cc1 | 104% and 109% | 106 | 106 | 103 | 104 | 107 | 114 | 115 |
| CC(C)C1=CC2=CC[C@@H]3[C@](C)(CCC[C@@]3(C)C(=O)O)[C@H]2CC1 [Abietic Acid] | 113% and 104% | 98.8 | 105 | 115 | 99.5 | 105 | 90.9 | 95.5 |
